Among the data in PubChem BioAssay are growth inhibition, inhibition and outcome values, retold here.

A short description of experiment [1]: antimalarial activity against Dd2 strain (AID 2302;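 active = growth inhibition above 50% at the single 2 µM test dose, taken to imply half-maximal potency below 2 µM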;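 note: 0% = DMSO untreated growth and 100% = chloroquine plus artemisinin killed control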). The note with it: P. falciparum Dd2 in RBCs, LDH growth readout, 72 h; at 2 µM; stronger effect = higher value.
Experiment [2] can be described thus: human hepatoma cell viability loss – ATP luminescence, cytotoxicity control for P. falciparum antimalarial project, primary screen (AID 2303;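 active = inhibition above 50%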;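 note: 0% = DMSO wells and 100% = digitonin-killed cells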). The conditions noted are these: HepG2 viability, 24-48 h, at 10 µM, stronger effect = higher value.
Experiment [3] concerns the target L-lactate dehydrogenase (Plasmodium falciparum (isolate CDC / Honduras)) (UniProt Q27743). Briefly: PfLDH activity inhibition – cell lysate, 3D7 strain, counter-screen for P. falciparum growth inhibition project (AID 2304).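 Note: 0% = vehicle and 100% = reference inhibitor.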 The note with it: P. falciparum 3D7 crude extract, LDH APAD/NBT absorbance; at 2 µM; stronger effect = higher value. Background: A counterscreen serves to expose hits that act by an unwanted route or on another target.

Experiment [4] in a line: inhibition of 3D7 malaria parasite growth – strain 3D7 (AID 2306).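 Note: 0% = DMSO wells and 100% = chloroquine plus artemisinin control wells.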 The note with it: P. falciparum 3D7 erythrocytic growth, LDH absorbance, 72 h; at 2 µM; stronger effect = higher value.
For experiment [5], the target named is Calcium-dependent protein kinase 1 (Plasmodium falciparum (isolate 3D7)) (UniProt P62344). Briefly: PfCDPK1 kinase inhibitors, biochemical, TCAMS library (AID 1159585; cut-off not given, nearly all actives have IC50 up to about 0.98 µM;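 note: inhibitors leave more ATP so luminescence rises with inhibition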). The note with it: recombinant PfCDPK1, Kinase-Glo ATP depletion luminescence.
For experiment [6], the target named is Plasmodium falciparum protein kinase 6 (PK6, PF3D7_1337100) (UniProt Q8IDW1). In words: PfPK6 kinase inhibitors, biochemical, TCAMS library (AID 1159586). The note with it: recombinant PfPK6, Kinase-Glo ATP depletion luminescence.
The target of experiment [7] is Protein kinase 7 (PK7), Plasmodium falciparum 3D7 (PF3D7_0213400) (UniProt Q7YTF7). Briefly: inhibition of Plasmodium PK7 catalytic activity – biochemical, TCAMS antimalarial set, Kinase-Glo luminescence (AID 1159587). The note with it: recombinant PfPK7, Kinase-Glo ATP depletion luminescence.
Experiment [8] deals with Calcium-dependent protein kinase 4 (Plasmodium falciparum (isolate 3D7)) (UniProt Q8IBS5). In words: PfCDPK4 kinase inhibitors, biochemical, TCAMS library (AID 1159588; cut-off not given, nearly all actives have IC50 up to about 0.91 µM). The conditions noted are these: recombinant PfCDPK4, Kinase-Glo ATP depletion luminescence.

Each structure is given as a SMILES string. Several values for one entry are separate records, joined by “and”; a condition that tells them apart may be missing. Identical values can stand only once. For some of these results: Results with a measured potency or affinity are listed apart. A structure can be active in one record and inactive in another. Activity calls are given as the source filed them. Unless noted, the rule behind the calls is not given here.

Chain of Calcium-dependent protein kinase 4 (Plasmodium falciparum (isolate 3D7)) (Q8IBS5 whole entry, looked up): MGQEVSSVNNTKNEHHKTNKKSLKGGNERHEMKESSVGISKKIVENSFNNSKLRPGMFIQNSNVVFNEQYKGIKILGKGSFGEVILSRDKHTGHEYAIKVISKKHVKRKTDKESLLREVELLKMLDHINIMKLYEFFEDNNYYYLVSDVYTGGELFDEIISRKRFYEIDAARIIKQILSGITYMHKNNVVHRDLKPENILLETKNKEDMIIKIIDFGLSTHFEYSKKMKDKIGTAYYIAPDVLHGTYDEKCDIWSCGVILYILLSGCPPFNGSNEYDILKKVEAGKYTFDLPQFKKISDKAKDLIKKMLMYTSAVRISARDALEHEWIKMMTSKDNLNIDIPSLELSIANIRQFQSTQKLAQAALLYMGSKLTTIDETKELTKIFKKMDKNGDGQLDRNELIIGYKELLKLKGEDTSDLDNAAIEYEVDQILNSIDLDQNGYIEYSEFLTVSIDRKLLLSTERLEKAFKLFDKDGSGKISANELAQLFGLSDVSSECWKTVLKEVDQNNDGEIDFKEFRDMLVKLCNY
Chain of Calcium-dependent protein kinase 1 (Plasmodium falciparum (isolate 3D7)) (P62344 whole entry, looked up): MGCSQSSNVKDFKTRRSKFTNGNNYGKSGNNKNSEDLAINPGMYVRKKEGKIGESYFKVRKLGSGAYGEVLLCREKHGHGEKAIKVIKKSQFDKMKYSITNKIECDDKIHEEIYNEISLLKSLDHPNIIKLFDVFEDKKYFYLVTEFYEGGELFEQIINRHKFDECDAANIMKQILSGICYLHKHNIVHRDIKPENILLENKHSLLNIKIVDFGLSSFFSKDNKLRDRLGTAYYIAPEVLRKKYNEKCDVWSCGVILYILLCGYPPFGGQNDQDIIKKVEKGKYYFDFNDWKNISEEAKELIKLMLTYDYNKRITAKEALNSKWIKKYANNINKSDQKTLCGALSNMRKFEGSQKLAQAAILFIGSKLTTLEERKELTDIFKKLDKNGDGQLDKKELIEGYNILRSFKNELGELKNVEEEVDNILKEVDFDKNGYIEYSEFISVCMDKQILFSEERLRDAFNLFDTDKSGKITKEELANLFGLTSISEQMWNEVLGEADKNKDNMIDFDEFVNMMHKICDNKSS
Chain of L-lactate dehydrogenase (Plasmodium falciparum (isolate CDC / Honduras)) (Q27743 whole entry, looked up): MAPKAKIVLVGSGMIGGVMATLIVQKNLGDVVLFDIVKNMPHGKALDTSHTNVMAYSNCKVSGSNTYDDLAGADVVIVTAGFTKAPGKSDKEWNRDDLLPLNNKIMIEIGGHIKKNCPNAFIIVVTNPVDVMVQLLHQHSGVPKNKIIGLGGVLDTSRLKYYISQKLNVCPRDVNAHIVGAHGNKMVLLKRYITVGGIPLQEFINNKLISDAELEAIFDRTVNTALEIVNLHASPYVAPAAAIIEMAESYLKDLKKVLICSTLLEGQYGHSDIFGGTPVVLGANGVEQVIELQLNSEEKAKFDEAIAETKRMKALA
Chain of Plasmodium falciparum protein kinase 6 (PK6, PF3D7_1337100) (Q8IDW1 1-305): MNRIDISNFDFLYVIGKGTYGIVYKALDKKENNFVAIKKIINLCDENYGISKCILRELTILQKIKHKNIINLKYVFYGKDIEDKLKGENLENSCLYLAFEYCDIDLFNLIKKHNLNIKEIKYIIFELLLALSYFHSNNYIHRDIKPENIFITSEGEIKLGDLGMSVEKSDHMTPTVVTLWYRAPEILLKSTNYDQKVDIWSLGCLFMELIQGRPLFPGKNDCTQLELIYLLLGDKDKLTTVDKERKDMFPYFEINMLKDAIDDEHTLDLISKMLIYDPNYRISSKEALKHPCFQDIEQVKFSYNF
Chain of Protein kinase 7 (PK7), Plasmodium falciparum 3D7 (PF3D7_0213400) (Q7YTF7 1-343): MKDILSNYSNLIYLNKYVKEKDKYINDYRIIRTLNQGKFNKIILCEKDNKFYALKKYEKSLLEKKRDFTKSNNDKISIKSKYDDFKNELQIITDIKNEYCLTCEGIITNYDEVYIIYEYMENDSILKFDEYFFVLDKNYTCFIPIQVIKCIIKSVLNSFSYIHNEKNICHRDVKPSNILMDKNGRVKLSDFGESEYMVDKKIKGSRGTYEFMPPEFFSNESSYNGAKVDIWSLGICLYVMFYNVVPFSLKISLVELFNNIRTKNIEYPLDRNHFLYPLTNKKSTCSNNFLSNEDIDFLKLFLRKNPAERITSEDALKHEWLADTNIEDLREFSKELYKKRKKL

Usually inhibition stands for the change of the read-out against control, counted positive when it falls. As for `Cc1cccc2c(C3CCN(CC4CCC(NC(=O)/C=C/c5ccc(Cl)c(Cl)c5)CC4)CC3)c[nH]c12` (stereo not given), the growth inhibition was 49% (inactive) in experiment [1] and 92% (active) in experiment [4]. The inhibition in experiment [2] is 97% (active); in experiment [3] it was -4% (inactive). In addition, the result in experiment [5], in experiment [6], in experiment [7] and in experiment [8] was inactive.
As to `OC1(c2ccc(Cl)c(C(F)(F)F)c2)CCN(CCOC2c3ccccc3CSc3ccc(Cl)cc32)CC1` (stereo not given), the growth inhibition in experiment [1] was 58% (active); in experiment [4] it was 95% (active). Further, the inhibition in experiment [2] is 3% (inactive); in experiment [3], 6% (inactive). In addition, the outcome in experiment [5], in experiment [6], in experiment [7] and in experiment [8] was inactive.
As to `COC(=O)/C=C/c1ccc(C[C@@H](C)NC[C@H](O)c2cccc(C(F)(F)F)c2)cc1`, the figures for the growth inhibition in experiment [1] and in experiment [4] were 93% (active) and 97% (active), respectively. The results for the inhibition in experiment [2] and in experiment [3] were 41% (inactive) and -6% (inactive), respectively. Further, the outcome in experiment [5], in experiment [6], in experiment [7] and in experiment [8] was inactive.
Consider `O=C(NC1CCC(CN2CCC(c3c[nH]c4ccccc34)CC2)CC1)c1cc2ccccc2s1` (stereo not given), for which the growth inhibition was 43% (inactive) and 68% (active) in experiment [1]; 98% (active) and 101% (active) in experiment [4]. Besides, the inhibition in experiment [2] was 44% (inactive); in experiment [3] it was 4% (inactive) and 5% (inactive). The outcome in experiment [5], in experiment [6], in experiment [7] and in experiment [8] was inactive.
`CCCCCCCSc1ccc(CC(C)NCC(O)c2cccc(Cl)c2)cc1` (stereo not given): the growth inhibition in experiment [1] is 99% (active); in experiment [4], 100% (active). The figures for the inhibition in experiment [2] and in experiment [3] were 94% (active) and -3% (inactive), respectively. The outcome in experiment [5], in experiment [6], in experiment [7] and in experiment [8] was inactive.
Regarding `COc1cccc(CC(C)NCC(O)c2cccc(Cl)c2)c1` (stereo not given), the results for the growth inhibition in experiment [1] and in experiment [4] were 76% (active) and 85% (active), respectively. In addition, the inhibition in experiment [2] was 7% (inactive); in experiment [3], -1% (inactive). Besides, the result in experiment [5], in experiment [6], in experiment [7] and in experiment [8] was inactive.
Take `CC[C@H]1CN2CC[C@H]1C[C@H]2[C@H](O)c1cc(-c2ccccc2F)nc2ccc(OC)cc12`: the results for the growth inhibition in experiment [1] and in experiment [4] were 98% (active) and 99% (active), respectively. For the same compound, the inhibition in experiment [2] is 13% (inactive); in experiment [3] it was 1% (inactive). The result in experiment [5], in experiment [6], in experiment [7] and in experiment [8] was inactive.
As for `CN1CC=C(c2c[nH]c3ccc(-c4ccccc4)cc23)CC1`, the growth inhibition in experiment [1] is 60% (active); in experiment [4], 93% (active). Also, the inhibition was 14% (inactive) in experiment [2] and -1% (inactive) in experiment [3]. The result in experiment [5], in experiment [6], in experiment [7] and in experiment [8] was inactive.
As for `CC(=O)C1(c2ccccc2)CCN(CCC2(c3ccc(Cl)c(Cl)c3)CN(C(=O)CC(C)C)CCO2)CC1` (stereo not given), the growth inhibition was 94% (active) in experiment [1] and 92% (active) in experiment [4]. Also, the inhibition in experiment [2] was 7% (inactive); in experiment [3] it was 0% (inactive). Further, the outcome in experiment [5], in experiment [6], in experiment [7] and in experiment [8] was inactive.
For the compound `Cc1[nH]c2cc(F)ccc2c1C1=CCN(CCCCC2(C)C(=O)Nc3ccccc32)CC1` (stereo not given), the growth inhibition is 90% (active) in experiment [1] and 93% (active) in experiment [4]. Also, the figures for the inhibition in experiment [2] and in experiment [3] were 13% (inactive) and -8% (inactive), respectively. Moreover, the outcome in experiment [5], in experiment [6], in experiment [7] and in experiment [8] was inactive.
Consider `CC(C)CNCc1cccc(-c2cccc(CN(C(=O)NC3CCCCC3)C3CCN(Cc4ccccc4)CC3)c2)c1`, for which the values for the growth inhibition in experiment [1] and in experiment [4] were 87% (active) and 97% (active), respectively. In addition, the inhibition in experiment [2] was 32% (inactive); in experiment [3] it was 8% (inactive). For the same compound, the result in experiment [5], in experiment [6], in experiment [7] and in experiment [8] was inactive.
For `COc1ccc(CC(C)NCC(O)c2cccc(Br)c2)cc1` (stereo not given), the growth inhibition in experiment [1] is 93% (active); in experiment [4] it was 99% (active). The figures for the inhibition in experiment [2] and in experiment [3] were 10% (inactive) and -1% (inactive), respectively. Moreover, the result in experiment [5], in experiment [6], in experiment [7] and in experiment [8] was inactive.
Consider `CCCCCc1cc(O)c2c3c(c(=O)oc2c1)CN(C)CC3`, for which the results for the growth inhibition in experiment [1] and in experiment [4] were 99% (active) and 101% (active), respectively. The inhibition in experiment [2] and in experiment [3] was 4% (inactive) each time. Also, the result in experiment [5], in experiment [6], in experiment [7] and in experiment [8] was inactive.
Turning to `O=C1NCN(c2ccc(O)cc2)C12CCN(CCCC(c1ccc(F)cc1)c1ccc(F)cc1)CC2`, the growth inhibition in experiment [1] was 34% (inactive); in experiment [4], 94% (active). Besides, the inhibition was 20% (inactive) in experiment [2] and 2% (inactive) in experiment [3]. In addition, the result in experiment [5], in experiment [6], in experiment [7] and in experiment [8] was inactive.
For `[O-]c1n[n+](C2CCCCC2)no1`, the growth inhibition in experiment [1] was 82% (active); in experiment [4], 91% (active). In addition, the results for the inhibition in experiment [2] and in experiment [3] were -13% (inactive) and -5% (inactive), respectively. The result in experiment [5], in experiment [6], in experiment [7] and in experiment [8] was inactive.
Take `Cc1c(C)c2c(c(C)c1O)CC[C@@](C)(C(=O)N1CCC(CN3CCC(c4c[nH]c5ccccc45)CC3)CC1)O2`: the growth inhibition in experiment [1] is 90% (active); in experiment [4] it was 98% (active). Further, the inhibition in experiment [2] was 21% (inactive); in experiment [3] it was 3% (inactive). Besides, the outcome in experiment [5], in experiment [6], in experiment [7] and in experiment [8] was inactive.
Consider `CC(C)CNCc1ccc(-c2ccc(CN(C(=O)NC3CCCCC3)C3CCN(Cc4ccccc4)CC3)cc2)cc1`, for which the growth inhibition was 88% (active) in experiment [1] and 101% (active) in experiment [4]. Further, the inhibition was 39% (inactive) in experiment [2] and -1% (inactive) in experiment [3]. Also, the outcome in experiment [5], in experiment [6], in experiment [7] and in experiment [8] was inactive.
For the compound `COCCNCc1cccc(-c2cccc(CN(C(=O)Nc3ccccc3)C3CCN(Cc4ccccc4)CC3)c2)c1`, the values for the growth inhibition in experiment [1] and in experiment [4] were 65% (active) and 100% (active), respectively. The inhibition was 28% (inactive) in experiment [2] and -1% (inactive) in experiment [3]. Besides, the result in experiment [5], in experiment [6], in experiment [7] and in experiment [8] was inactive.
Regarding `CCCCCOc1ccc(CC(C)NCC(O)c2cccc(Cl)c2)cc1` (stereo not given), the growth inhibition in experiment [1] was 99% (active); in experiment [4] it was 101% (active). Also, the inhibition in experiment [2] is 0% (inactive); in experiment [3], 2% (inactive). Also, the outcome in experiment [5], in experiment [6], in experiment [7] and in experiment [8] was inactive.
For the compound `CCC(C)CN1CCC(N(C)c2cc(NC(=O)c3ccc(F)cc3)ccn2)CC1` (stereo not given), the growth inhibition in experiment [1] is 32% (inactive); in experiment [4] it was 93% (active). In addition, the inhibition in experiment [2] is 4% (inactive); in experiment [3] it was -5% (inactive). The result in experiment [5], in experiment [6], in experiment [7] and in experiment [8] was inactive.
